Results reported in publication PMC5540273 (PLoS ONE, 2017).
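Note: KINOMEscan kinase panel screen.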

These compounds were tested on CDK4. Conditions: concentration: 1 μM, replicates: in singlicate; n = 1.
With `Nc1nc(-c2nccs2)c(-c2ccnc3ccccc23)s1` [GW693542] the “%Inh” value was 15%.
`CC1=C(C(=O)Nc2cc3cn[nH]c3cc2F)C(c2ccc(C(F)(F)F)cc2)CC(=O)N1` (stereo not drawn) [GSK429286] was tested, and the “%Inh” value was 11%.
With `Cc1cccc(-c2nc(Nc3ccc4[nH]ncc4c3)c3ccccc3n2)n1` [GW857175] the “%Inh” value was 0%.
For `Cc1cc(NCC(c2ccccc2)c2ccccc2)nc(NCc2ccc(C(F)(F)F)cc2)n1` [GW497681], the “%Inh” value was 0%.
With `COC(=O)c1c(-c2ccccc2)c2cc(OC)ccc2c(=O)n1Cc1ccccc1` the “%Inh” value was 0%.
With `Cn1ccc2ncnc(Oc3ccc(Nc4nc5ccccc5[nH]4)cc3)c21` the “%Inh” value was 0%.
`COc1cc(Nc2nccc(N3CCC(NC(=O)Nc4cc(C)ccc4C)C3)n2)cc(OC)c1OC` (stereo not drawn) [GSK1379762] was tested, and the “%Inh” value was 0%.
`O=C(Nc1ccccc1)Nc1cccc(Oc2ccc3nccn3n2)c1` was tested, and the “%Inh” value was 0%.
With `Cl.O=C(Nc1cccc(-c2nn3ncccc3c2-c2ccnc(Nc3cccnc3)n2)c1)c1c(F)cccc1F` [GSK312879] the “%Inh” value was 0%.
In the case of `CCn1c(-c2ccccn2)nc2cnccc21` [SB-736398], the “%Inh” value is reported as 34%.
For `CC(C)(C)c1ccc(C(=O)Nc2cn3cc(Cl)ccc3n2)cc1`, the “%Inh” value was 0%.
`Cl.NC(=O)c1cccc(Nc2nccc(Nc3ccc(Oc4cccc(Cl)c4)c(Cl)c3)n2)c1` [GW659008] was tested, and the “%Inh” value was 48%.
For `Cc1ccccc1-n1cnc2c(N)ncnc21` [SKF-97510], the “%Inh” value was 0%.
`COc1ccc2nc(-c3cccc(C)n3)nc(Nc3ccncc3)c2c1` [GSK204919] was tested, and the “%Inh” value was 0%.
`Cc1nnc(-c2ccc3occ(-c4ccc(S(C)=O)cc4)c3c2)[nH]1` (stereo not drawn) was tested, and the “%Inh” value was 0%.
In the case of `Cc1cccc(-c2cc(Nc3ccncc3)c3ccccc3n2)n1` [GSK223675], the “%Inh” value is reported as 0%.
In the case of `Cc1csc(-c2nc(Nc3ccncc3)c3ccccc3n2)n1` [GW869640], the “%Inh” value is reported as 20%.
With `Cn1ccc2ncnc(Oc3cccc(C(=O)Nc4ccccc4)c3)c21` the “%Inh” value was 0%.
In the case of `O=C(Nc1n[nH]c2cc(-c3cccc(F)c3F)ccc12)C1CC1` [SB-733894], the “%Inh” value is reported as 0%.
`Cc1cc(-c2ccc3c(c2)CC[C@@H](N[C@@H](C)c2ccccc2)C3)cnc1N.Cl` [GW412617] was tested, and the “%Inh” value was 26%.
With `Cc1ccc(NC(=O)Nc2cccc(Cl)c2)cc1-c1ccc(C(=O)Nc2ccncc2)cc1` [GSK1398468] the “%Inh” value was 0%.
`CN(C)CCN(C)C(=O)c1cc(-c2ccncc2)c(-c2ccc(Cl)c(O)c2)o1.Cl.Cl` [SB-710397] was tested, and the “%Inh” value was 0%.
For `O=C(Nc1n[nH]c2nc(-c3nccs3)c(Br)cc12)C1CC1` [SB-742251], the “%Inh” value was 44%.
For `Cc1cccc(-c2nc(C)cc(Nc3ccncc3)n2)n1` [GSK257997], the “%Inh” value was 28%.
In the case of `Cc1cccc(-c2nc(Nc3cccc(C(N)=O)c3)c3ccccc3n2)n1` [GW876019], the “%Inh” value is reported as 0%.
In the case of `COc1cc2ncnc(Nc3ccc4nc(-c5ccccc5)[nH]c4c3)c2cc1OC.Cl` [GW282450], the “%Inh” value is reported as 20%.
With `CN1C(=O)C(Nc2ccc(Cl)c(C(=O)O)c2)=C(c2ccc(Cl)cc2)C1=O` [SB-404290] the “%Inh” value was 47%.
For `Cc1cccc(-c2nc(Nc3ccncc3)c3ccccc3n2)n1` [GW855857], the “%Inh” value was 0%.
In the case of `CCn1c(-c2cccnc2O)nc2cnccc21` [SB-736715], the “%Inh” value is reported as 4%.
For `COc1ccccc1-c1ccc2c(NC(=O)C3CC3)n[nH]c2n1` [SB-711239], the “%Inh” value was 33%.
In the case of `CS(=O)(=O)c1ccc(-c2nc3n(c2-c2ccncc2)CCC3)cc1` [SKF-105942], the “%Inh” value is reported as 9%.
For `CC(C)(C)c1ccc(C(=O)Nc2cn3cc(-c4cccnc4)ccc3n2)cc1`, the “%Inh” value was 0%.
In the case of `Cc1c(Cn2ccn3c(=O)cc(N4CCOCC4)nc23)cccc1C(F)(F)F` [GSK2289044], the “%Inh” value is reported as 4%.
`O=C(O)COc1ncnc2cc(-c3ccc4[nH]ncc4c3)sc12` was tested, and the “%Inh” value was 0%.

Each compound was assayed on CDK5. Conditions: concentration: 1 μM, replicates: in singlicate; n = 1.
In the case of `Nc1nc(-c2nccs2)c(-c2ccnc3ccccc23)s1` [GW693542], the “%Inh” value is reported as 0%.
For `CC1=C(C(=O)Nc2cc3cn[nH]c3cc2F)C(c2ccc(C(F)(F)F)cc2)CC(=O)N1` (stereo not drawn) [GSK429286], the “%Inh” value was 0%.
With `Cc1cccc(-c2nc(Nc3ccc4[nH]ncc4c3)c3ccccc3n2)n1` [GW857175] the “%Inh” value was 3%.
In the case of `Cc1cc(NCC(c2ccccc2)c2ccccc2)nc(NCc2ccc(C(F)(F)F)cc2)n1` [GW497681], the “%Inh” value is reported as 0%.
For `CSc1nn2c(=O)cc(N3CCOCC3)nc2n1Cc1cccc(C(F)(F)F)c1C` [GSK2363608], the “%Inh” value was 0%.
`COC(=O)c1c(-c2ccccc2)c2cc(OC)ccc2c(=O)n1Cc1ccccc1` was tested, and the “%Inh” value was 11%.
In the case of `Cn1ccc2ncnc(Oc3ccc(Nc4nc5ccccc5[nH]4)cc3)c21`, the “%Inh” value is reported as 0%.
For `COc1cc(Nc2nccc(N3CCC(NC(=O)Nc4cc(C)ccc4C)C3)n2)cc(OC)c1OC` (stereo not drawn) [GSK1379762], the “%Inh” value was 0%.
With `O=C(Nc1ccccc1)Nc1cccc(Oc2ccc3nccn3n2)c1` the “%Inh” value was 0%.
With `Cl.O=C(Nc1cccc(-c2nn3ncccc3c2-c2ccnc(Nc3cccnc3)n2)c1)c1c(F)cccc1F` [GSK312879] the “%Inh” value was 0%.
For `CCn1c(-c2ccccn2)nc2cnccc21` [SB-736398], the “%Inh” value was 0%.
`CC(C)(C)c1ccc(C(=O)Nc2cn3cc(Cl)ccc3n2)cc1` was tested, and the “%Inh” value was 18%.
`Cl.NC(=O)c1cccc(Nc2nccc(Nc3ccc(Oc4cccc(Cl)c4)c(Cl)c3)n2)c1` [GW659008] was tested, and the “%Inh” value was 0%.
With `Cc1ccccc1-n1cnc2c(N)ncnc21` [SKF-97510] the “%Inh” value was 0%.
`COc1ccc2nc(-c3cccc(C)n3)nc(Nc3ccncc3)c2c1` [GSK204919] was tested, and the “%Inh” value was 0%.
`Cc1nnc(-c2ccc3occ(-c4ccc(S(C)=O)cc4)c3c2)[nH]1` (stereo not drawn) was tested, and the “%Inh” value was 0%.
In the case of `Cc1cccc(-c2cc(Nc3ccncc3)c3ccccc3n2)n1` [GSK223675], the “%Inh” value is reported as 0%.
With `Cc1csc(-c2nc(Nc3ccncc3)c3ccccc3n2)n1` [GW869640] the “%Inh” value was 13%.
In the case of `Cn1ccc2ncnc(Oc3cccc(C(=O)Nc4ccccc4)c3)c21`, the “%Inh” value is reported as 16%.
For `O=C(Nc1n[nH]c2cc(-c3cccc(F)c3F)ccc12)C1CC1` [SB-733894], the “%Inh” value was 0%.
With `Cc1cc(-c2ccc3c(c2)CC[C@@H](N[C@@H](C)c2ccccc2)C3)cnc1N.Cl` [GW412617] the “%Inh” value was 4%.
With `Cc1ccc(NC(=O)Nc2cccc(Cl)c2)cc1-c1ccc(C(=O)Nc2ccncc2)cc1` [GSK1398468] the “%Inh” value was 0%.
For `CN(C)CCN(C)C(=O)c1cc(-c2ccncc2)c(-c2ccc(Cl)c(O)c2)o1.Cl.Cl` [SB-710397], the “%Inh” value was 0%.
`O=C(Nc1n[nH]c2nc(-c3nccs3)c(Br)cc12)C1CC1` [SB-742251] was tested, and the “%Inh” value was 0%.
For `Cc1cccc(-c2nc(C)cc(Nc3ccncc3)n2)n1` [GSK257997], the “%Inh” value was 0%.
With `Cc1cccc(-c2nc(Nc3cccc(C(N)=O)c3)c3ccccc3n2)n1` [GW876019] the “%Inh” value was 0%.
`COc1cc2ncnc(Nc3ccc4nc(-c5ccccc5)[nH]c4c3)c2cc1OC.Cl` [GW282450] was tested, and the “%Inh” value was 0%.
For `CN1C(=O)C(Nc2ccc(Cl)c(C(=O)O)c2)=C(c2ccc(Cl)cc2)C1=O` [SB-404290], the “%Inh” value was 0%.
In the case of `Cc1cccc(-c2nc(Nc3ccncc3)c3ccccc3n2)n1` [GW855857], the “%Inh” value is reported as 0%.
For `CCn1c(-c2cccnc2O)nc2cnccc21` [SB-736715], the “%Inh” value was 0%.
With `COc1ccccc1-c1ccc2c(NC(=O)C3CC3)n[nH]c2n1` [SB-711239] the “%Inh” value was 0%.
For `CS(=O)(=O)c1ccc(-c2nc3n(c2-c2ccncc2)CCC3)cc1` [SKF-105942], the “%Inh” value was 0%.
In the case of `CC(C)(C)c1ccc(C(=O)Nc2cn3cc(-c4cccnc4)ccc3n2)cc1`, the “%Inh” value is reported as 3%.
With `Cc1c(Cn2ccn3c(=O)cc(N4CCOCC4)nc23)cccc1C(F)(F)F` [GSK2289044] the “%Inh” value was 0%.
`O=C(O)COc1ncnc2cc(-c3ccc4[nH]ncc4c3)sc12` was tested, and the “%Inh” value was 45%.
